In all, about 9,900 sequences were measured (“r (bound/input frequency ratio)”: median about 0.7, highest 2% from about 6.5 on). This is one part of a sample in which the highest values are shown more often than they occur.
B1: ENSMUSG00000061578.1477|Ksr2 (ssRNA)
RNA: GGGAGUUCUACAGUCCGACGAUCGCUUCGAUAUCCGCAUGCUAUGGAUUGAUUUGUGAAUGAAUGGAUGAAUGGAUGGGUAGGUGGGUGGAUGCAUAGGCAAGUAGAUGAAUGAAUAUGUGGGUAGAAGGGUGAGUGGGUGGAUGAAUGGAUGGAUAGGUUGGUAGGUUAAUGUAUUCGUGGAUGGGUGAAUGGAUGGAUGGAUAGAUAGAUGGGAAGGUGGAUGGACAGAUGGAUGGAUGGAUAGAUAGAUGGACAGGUGGUUGGUGGAUAAAUGAGUGAAUGAUUAUGUUGAUAGAUAUGUCUCUUGCGGUCGCACUAGUGUGGAAUUCUCGGGUGUCAAGG
B2: ENSMUSG00000061578.1462|Ksr2 (ssRNA)
RNA: GGGAGUUCUACAGUCCGACGAUCGCUUCGAUAUCCGCAUGCUAGAUGGGUAGGUGGGUAGAUAGGUAUAUGAAUGAAUGGAUGAAUGGAUGGGUGAAUGGAUGGAUAGGUAUGUGAAUAAAUGGAUGGAUGGAUGGAUUGAUUUGUGAAUGAAUGGAUGAAUGGAUGGGUAGGUGGGUGGAUGCAUAGGCAAGUAGAUGAAUGAAUAUGUGGGUAGAAGGGUGAGUGGGUGGAUGAAUGGAUGGAUAGGUUGGUAGGUUAAUGUAUUCGUGGAUGGGUGAAUGGAUGGAUGGAUAGAUAGAUGCUCUUGCGGUCGCACUAGUGUGGAAUUCUCGGGUGUCAAGG
B3: ENSMUSG00000061578.1467|Ksr2 (ssRNA)
RNA: GGGAGUUCUACAGUCCGACGAUCGCUUCGAUAUCCGCAUGCUAUGAAUGGAUGAAUGGAUGGGUGAAUGGAUGGAUAGGUAUGUGAAUAAAUGGAUGGAUGGAUGGAUUGAUUUGUGAAUGAAUGGAUGAAUGGAUGGGUAGGUGGGUGGAUGCAUAGGCAAGUAGAUGAAUGAAUAUGUGGGUAGAAGGGUGAGUGGGUGGAUGAAUGGAUGGAUAGGUUGGUAGGUUAAUGUAUUCGUGGAUGGGUGAAUGGAUGGAUGGAUAGAUAGAUGGGAAGGUGGAUGGACAGAUGGAUGGAUGGACUCUUGCGGUCGCACUAGUGUGGAAUUCUCGGGUGUCAAGG
B4: ENSMUSG00000061578.1466|Ksr2 (ssRNA)
RNA: GGGAGUUCUACAGUCCGACGAUCGCUUCGAUAUCCGCAUGCUAUAUGAAUGAAUGGAUGAAUGGAUGGGUGAAUGGAUGGAUAGGUAUGUGAAUAAAUGGAUGGAUGGAUGGAUUGAUUUGUGAAUGAAUGGAUGAAUGGAUGGGUAGGUGGGUGGAUGCAUAGGCAAGUAGAUGAAUGAAUAUGUGGGUAGAAGGGUGAGUGGGUGGAUGAAUGGAUGGAUAGGUUGGUAGGUUAAUGUAUUCGUGGAUGGGUGAAUGGAUGGAUGGAUAGAUAGAUGGGAAGGUGGAUGGACAGAUGGAUGCUCUUGCGGUCGCACUAGUGUGGAAUUCUCGGGUGUCAAGG
B5: ENSMUSG00000061578.1471|Ksr2 (ssRNA)
RNA: GGGAGUUCUACAGUCCGACGAUCGCUUCGAUAUCCGCAUGCUAUGGAUGGAUAGGUAUGUGAAUAAAUGGAUGGAUGGAUGGAUUGAUUUGUGAAUGAAUGGAUGAAUGGAUGGGUAGGUGGGUGGAUGCAUAGGCAAGUAGAUGAAUGAAUAUGUGGGUAGAAGGGUGAGUGGGUGGAUGAAUGGAUGGAUAGGUUGGUAGGUUAAUGUAUUCGUGGAUGGGUGAAUGGAUGGAUGGAUAGAUAGAUGGGAAGGUGGAUGGACAGAUGGAUGGAUGGAUAGAUAGAUGGACAGGUGGUUGGUCUCUUGCGGUCGCACUAGUGUGGAAUUCUCGGGUGUCAAGG
B6: ENSMUSG00000061578.1475|Ksr2 (ssRNA)
RNA: GGGAGUUCUACAGUCCGACGAUCGCUUCGAUAUCCGCAUGCUAUGGAUGGAUGGAUGGAUUGAUUUGUGAAUGAAUGGAUGAAUGGAUGGGUAGGUGGGUGGAUGCAUAGGCAAGUAGAUGAAUGAAUAUGUGGGUAGAAGGGUGAGUGGGUGGAUGAAUGGAUGGAUAGGUUGGUAGGUUAAUGUAUUCGUGGAUGGGUGAAUGGAUGGAUGGAUAGAUAGAUGGGAAGGUGGAUGGACAGAUGGAUGGAUGGAUAGAUAGAUGGACAGGUGGUUGGUGGAUAAAUGAGUGAAUGAUUAUGUCUCUUGCGGUCGCACUAGUGUGGAAUUCUCGGGUGUCAAGG
B7: ENSMUSG00000061578.1473|Ksr2 (ssRNA)
RNA: GGGAGUUCUACAGUCCGACGAUCGCUUCGAUAUCCGCAUGCUAUAUGUGAAUAAAUGGAUGGAUGGAUGGAUUGAUUUGUGAAUGAAUGGAUGAAUGGAUGGGUAGGUGGGUGGAUGCAUAGGCAAGUAGAUGAAUGAAUAUGUGGGUAGAAGGGUGAGUGGGUGGAUGAAUGGAUGGAUAGGUUGGUAGGUUAAUGUAUUCGUGGAUGGGUGAAUGGAUGGAUGGAUAGAUAGAUGGGAAGGUGGAUGGACAGAUGGAUGGAUGGAUAGAUAGAUGGACAGGUGGUUGGUGGAUAAAUGAGUCUCUUGCGGUCGCACUAGUGUGGAAUUCUCGGGUGUCAAGG
B8: ENSMUSG00000061578.1460|Ksr2 (ssRNA)
RNA: GGGAGUUCUACAGUCCGACGAUCGCUUCGAUAUCCGCAUGCUAGAUGGAUGAAUGGAUGGGUAGGUGGGUAGAUAGGUAUAUGAAUGAAUGGAUGAAUGGAUGGGUGAAUGGAUGGAUAGGUAUGUGAAUAAAUGGAUGGAUGGAUGGAUUGAUUUGUGAAUGAAUGGAUGAAUGGAUGGGUAGGUGGGUGGAUGCAUAGGCAAGUAGAUGAAUGAAUAUGUGGGUAGAAGGGUGAGUGGGUGGAUGAAUGGAUGGAUAGGUUGGUAGGUUAAUGUAUUCGUGGAUGGGUGAAUGGAUGGAUGCUCUUGCGGUCGCACUAGUGUGGAAUUCUCGGGUGUCAAGG
B9: ENSMUSG00000031028.156|Tub (ssRNA)
RNA: GGGAGUUCUACAGUCCGACGAUCGCUUCGAUAUCCGCAUGCUAAGCUCCCAUUAUUGCCAGCAUGCCAUGAUCAGUGAGGGCUGUGUGCCAUGCUUAGGGGGAUGGCGCAGGGUGAGGGGAGCAGAGGAUAUUUUAGGGCCACAAGAGCUCAGAGGUAGCGGACCUCUGUGUGGUUCACCAACAGCAAUGCUGAUCCCUGAGUAUAGGGCACAUGUCUCUUGGUUACCUCACUGGUUAAUGGCAGAGUUGAGAACCUCAAAUUCUUUUGUUCCUACUGUUGCCCAGAAACUAGACUCUCUGACCUCUUGCGGUCGCACUAGUGUGGAAUUCUCGGGUGUCAAGG

The binders below were run against TDP-43 (Homo sapiens, UniProt Q13148 1-414) (assay: RNA Bind-n-Seq with designed 260-mer pool; 25 mM Tris-HCl, 150 mM KCl, 3 mM MgCl2, BSA (printed 500 mg/mL), 20 units/mL SUPERase IN; pH not stated; 500 nM RNA pool, 1 h, 4 C; TDP-43 5, 50, 500 nM; high values mean tight binding). Details: protein: recombinant; tags: SBP (GST cleaved off with PreScission; pGEX-GST-SBP).
TDP-43, sequence (Q13148 whole entry): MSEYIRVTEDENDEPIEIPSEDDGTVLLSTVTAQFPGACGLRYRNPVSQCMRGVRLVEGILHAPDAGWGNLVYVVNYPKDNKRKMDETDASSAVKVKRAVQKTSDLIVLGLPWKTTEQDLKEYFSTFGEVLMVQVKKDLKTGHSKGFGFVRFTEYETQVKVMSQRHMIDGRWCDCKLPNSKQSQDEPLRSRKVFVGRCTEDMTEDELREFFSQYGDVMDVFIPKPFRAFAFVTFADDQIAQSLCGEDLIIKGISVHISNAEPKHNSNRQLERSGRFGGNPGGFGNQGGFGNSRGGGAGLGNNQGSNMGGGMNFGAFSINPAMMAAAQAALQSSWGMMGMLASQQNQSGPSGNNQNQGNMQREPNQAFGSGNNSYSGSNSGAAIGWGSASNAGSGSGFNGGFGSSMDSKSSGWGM
Procedure, shortened: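 For each oligo, R gives binding as its mapped-read-normalized abundance after pulldown divided by its abundance in input. Bead-captured SBP-tagged TDP-43 (5, 50 or 500 nM) was incubated with 500 nM of an in vitro-transcribed 260-nt 3′ UTR oligo pool for 1 h at 4 °C in 25 mM Tris-HCl, 150 mM KCl, 3 mM MgCl2, BSA and SUPERase IN on streptavidin beads. Washed, biotin-eluted RNA was reverse transcribed, PCR-amplified and sequenced.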

B1 was tested. Which binding signal did it give?
Its binding signal is 5.58 R (bound/input frequency ratio).

For B2, which binding signal is on record?
Its binding signal is 5.83 R (bound/input frequency ratio).

How did the binding signal turn out when B3 was run?
Its binding signal is 3.46 R (bound/input frequency ratio).

For B4, which binding signal is on record?
The binding signal was 5.78 R (bound/input frequency ratio).

Which binding signal does the source give for B5 here?
Its binding signal is 6.33 R (bound/input frequency ratio).

For B6, which binding signal is on record?
The binding signal was 8.8 R (bound/input frequency ratio).

B7 was tested. Which binding signal did it give?
Its binding signal is 9.68 R (bound/input frequency ratio).

B8 was tested. Which binding signal did it give?
The binding signal was 6.72 R (bound/input frequency ratio).

Which binding signal does the source give for B9 here?
Its binding signal is 0.518 R (bound/input frequency ratio).
